KCNQ2 inh – inhibitors of rat KCNQ2 potassium channel; CHO-K1 KCNQ2, FluxOR thallium flux, 20 min; active compounds read low; B-score at 10 µM; 1.1% of 310,000 active;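 active = fluorescence ratio B-score at most minus 3 library SDs, with starting brightness B-score within 2 library SDs, cut at about -5.5 in these data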
KCNQ2 pot – enhances the rat KCNQ2 potassium channel. CHO-K1 KCNQ2, FluxOR thallium flux fluorescence; active compounds read high. 0.54% of 310,000 active. AID 2239. B-score at 10 µM. O88943;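 active = fluorescence ratio B-score at least 3 SD of library B-scores, with initial fluorescence B-score within 3 of them, cut at about 5.3 in these data; same plate scores as AID 2156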;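 note: B-score of peak minus minimum over baseline fluorescence ratio after K+ and Tl+ stimulus; positive B-score means potentiation of KCNQ2 with more thallium influx and brighter signal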
Kir21 confirm – confirmation of mouse Kir2.1 potassium channel inhibitors; shares compounds with KCNQ2 pot; Kir2.1-expressing cells, FluxOR thallium flux fluorescence; active compounds read low; Tl flux remaining, % of negative control (active compounds read low), % at 10 µM; 41% of 2,300 active; AID 2032;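 active = Primary-screen hit whose thallium flux fell at least 3 control SD below untreated wells in both duplicates, with normal baseline fluorescence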;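 note: 0% = blank wells without stimulus and 100% = stimulated no-compound controls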
Target sequence (P35561 whole entry, looked up): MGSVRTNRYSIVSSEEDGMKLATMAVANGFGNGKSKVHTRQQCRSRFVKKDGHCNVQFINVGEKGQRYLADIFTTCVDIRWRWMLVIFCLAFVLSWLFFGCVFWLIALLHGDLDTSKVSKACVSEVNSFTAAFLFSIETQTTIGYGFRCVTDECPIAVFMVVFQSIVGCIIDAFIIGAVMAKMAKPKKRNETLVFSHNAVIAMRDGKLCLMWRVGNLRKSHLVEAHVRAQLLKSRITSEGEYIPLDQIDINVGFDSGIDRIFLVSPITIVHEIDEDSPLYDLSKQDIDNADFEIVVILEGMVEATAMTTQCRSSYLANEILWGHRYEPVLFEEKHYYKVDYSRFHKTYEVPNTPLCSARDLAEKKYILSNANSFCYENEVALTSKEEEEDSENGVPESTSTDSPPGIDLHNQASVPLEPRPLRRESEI
HEK293 ctr – counter-screen for Kir2.1 inhibitors: effect in parental HEK293 cells | shares compounds with KCNQ2 pot | FluxOR thallium flux fluorescence; 0% = unstimulated blank wells | FluxOR signal as % of negative control (100 = no effect), % at 10 µM | 19% of 2,300 active;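 active = dye signal at least 3 control SD above or below untreated wells in both duplicates, raw fluorescence within 3, either direction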;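 note: percent is based on the flux ratio of peak minus minimum fluorescence over baseline F0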
CHO-K1 ctr – parental CHO-K1 activity in KCNQ2 potentiator counter-screen. shares compounds with KCNQ2 pot. parental CHO-K1 cells, FluxOR thallium flux fluorescence; zero = vehicle mean+3SD, 100% = vehicle-minus-blank window. activity increase over 3SD of controls, % at 10 µM. 43% of 1,200 active. AID 2282;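 active = signal rise of at least 3 SD above the untreated control mean, in both duplicate wells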;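 note: counter screen of KCNQ2 potentiator hits so any rise reflects channel-independent effects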
KCNQ1 sel pot – tests whether KCNQ2 potentiators also act on human KCNQ1; AID 2283; activation over 3SD threshold, % at 10 µM; CHO KCNQ1 stable, FluxOR thallium flux fluorescence; beyond 3SD, as % of vehicle-control signal; 28% of 1,200 active; shares compounds with KCNQ2 pot;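 active = fluorescence ratio rise of at least 3 SD of vehicle wells above their mean, in both replicate wells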;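 note: 0% = vehicle mean plus 3 SD and 100% = vehicle minus unstimulated blank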
KCNQ2 pot conf – rat KCNQ2 channel potentiator confirmation; shares compounds with KCNQ2 pot; CHO-KCNQ2 cells, FluxOR thallium flux fluorescence; potentiation, less the hit threshold, % at 10 µM; 68% of 1,200 active; AID 2287;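 active = fluorescence ratio rising 3 SD or more over the vehicle control mean in both replicates, plus primary screen hit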;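 note: peak minus minimum thallium fluorescence divided by baseline after K/Tl stimulus; 0% = vehicle mean plus 3 SD and 100% = vehicle minus unstimulated blank difference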
Kir2-1 sel – mouse Kir2.1 off-target activity of KCNQ2 potentiators; HEK293 Kir2.1, FluxOR thallium flux fluorescence; activity over 3SD threshold, % at 10 µM; shares compounds with KCNQ2 pot; 2% of 1,200 active;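 active = fluorescence ratio rise of at least 3 SD above the vehicle-control mean, seen in both replicates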;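 note: 0% = vehicle mean plus 3 SD and 100% = vehicle minus no-stimulus blank window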
KCNQ2 W236L pot – rat KCNQ2 W236L mutant potentiation by KCNQ2 potentiators. shares compounds with KCNQ2 pot. CHO KCNQ2-W236L, automated patch clamp current. current increase over 3SD of negative controls (%), active compounds read high, % at 25 µM. 10% of 940 active. AID 2558;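 active = current increase at least 3 SD of the untreated controls above them in both duplicate recordings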
* hit, by the source's call; i = inactive; . = no result shown. An excerpt weighted towards active compounds, which were near 1.6% of everything screened.

SMILES	KCNQ2 inh	KCNQ2 pot	Kir21 confirm	HEK293 ctr	others
COc1cc(CN2CCc3ccccc3C2)ccc1O	i	.	.	.
Cc1ccc(C(C)NC(=S)NCc2ccc(F)cc2)cc1C (centres undefined)	i	8.1*	68%*	i	CHO-K1 ctr=0.0*;KCNQ1 sel pot=45*;KCNQ2 pot conf=33*;Kir2-1 sel=-73;KCNQ2 W236L pot=i
Cc1ccc2nc(Cl)c(CN(Cc3cccs3)C(=O)C3CC3)cc2c1	i	.	.	.
CCCCCCCCCC[n+]1cccc2c3ccccc3ccc21	i	.	7.5%*	i
CN(C)CCC(=O)C(Cc1ccccc1)c1ccccc1 (centres undefined)	i	.	.	.
Cc1ccc(S(=O)(=O)NCCNc2ccc([N+](=O)[O-])cc2C(F)(F)F)cc1	i	.	.	.
Cc1ccccc1CNS(=O)(=O)c1ccccc1[N+](=O)[O-]	i	0.52	.	.
CCn1c(=S)[nH]c2c(c1=O)C(C)(C)Cc1ccccc1-2	i	12*	i	288%*	CHO-K1 ctr=4.3*;KCNQ1 sel pot=-15;KCNQ2 pot conf=28*;Kir2-1 sel=-23;KCNQ2 W236L pot=i
COc1ccc(CCNC(=O)C2CCN(S(=O)(=O)c3ccc(F)cc3)CC2)cc1	i	0.71	.	.
Cc1cc(NC(=O)CSCC(=O)OC(C)C(=O)c2cc(C)c(C)cc2C)no1 (centres undefined)	i	.	68%*	i
O=C(OCc1cccc(F)c1)c1cc2ccccc2cc1O	i	.	.	.
O=C(CN1C(=O)CSc2ccc(S(=O)(=O)N3CCOCC3)cc21)NCCCN1CCc2ccccc2C1	i	.	.	.
Cc1ccc(NCc2nnc(SCC(=O)c3ccccc3)o2)c(C)c1	i	.	.	.
CN(CC(=O)Nc1cccc(F)c1)C(=O)c1ccc(N2CCCCC2)c([N+](=O)[O-])c1	i	.	.	.
Cc1cc(SCC(=O)OCC(=O)N2CCCC2=O)c(C)cc1Br	i	1.1	i	i
Cc1nc(NC(=O)C2CC2)sc1C(=O)N1CCCCC1	i	1.2	.	.
C=CCn1c(SCc2ccccc2C#N)nnc1-c1cc(Br)ccc1O	i	.	i	i
Cc1ccc(C(=O)C(OC(=O)CN2C(=O)c3ccccc3C2=O)c2ccccc2)cc1C (centres undefined)	i	7.5*	i	i	CHO-K1 ctr=-19;KCNQ1 sel pot=-18;KCNQ2 pot conf=-2;Kir2-1 sel=-20;KCNQ2 W236L pot=i
COc1ccc(CN(Cc2ccc(C(=O)O)cc2)C(=S)Nc2ccc(C)cc2)cc1OC	i	1.5	.	.
O=C(CN1CCc2cc3c(cc2C1)OCCCO3)Nc1cccc(Br)c1	i	.	.	.
Cc1occc1C(=O)NCCCCNC(=O)c1ccoc1C	i	0.46	.	.
N#Cc1ccc(C(=O)CN2CCN(c3ccccc3)CC2)cc1	i	0.07	.	.
CC1CC(C)CN(C(=O)c2cc(-c3ccccn3)nc3ccccc23)C1 (centres undefined)	i	.	.	.
CCCOC(=S)NC(=O)c1sc2ccccc2c1Cl	i	20*	i	312%*	CHO-K1 ctr=22*;KCNQ1 sel pot=-12;KCNQ2 pot conf=55*;Kir2-1 sel=-12;KCNQ2 W236L pot=i
O=C(OC(C(=O)Nc1cc(Cl)cc(Cl)c1)c1ccccc1)C1=COCCO1 (centres undefined)	i	.	.	.
SMILES	KCNQ2 inh	KCNQ2 pot	Kir21 confirm	HEK293 ctr	others
CC1CCN(S(=O)(=O)N2CCN(C(=O)c3ccc4c(c3)OCO4)CC2)CC1	i	0.6	.	.
COc1ccc(C(=O)CSc2nc(C(C)(C)C)nc3ccccc23)cc1	i	13*	.	.	CHO-K1 ctr=-7;KCNQ1 sel pot=60*;KCNQ2 pot conf=20*;Kir2-1 sel=-51;KCNQ2 W236L pot=i
Cc1ccc(CC(=O)O/N=C(\N)Cc2ccc([N+](=O)[O-])cc2)cc1	i	.	.	.
CN(C)c1nc(SCC(=O)Nc2ccc(Cl)c(Cl)c2)nc(N2CCOCC2)n1	i	1.5	.	.
CN(C)Cc1c(O)ccc2oc(Cc3ccccc3)cc12	i	0.02	42%*	i
COc1ccc2c(Cl)c(C(=O)NN3CCN(C)CC3)sc2c1	i	.	.	.

Screening data deposited in PubChem BioAssay by Johns Hopkins Ion Channel Center.
